Source: the antibiotic and cytotoxicity screens of Wong et al. (2023)
Out of some 39,000 compounds screened, about 3,300 (8.5%) were called active. The sample holds actives, similar compounds and a random draw of the others, so the mix is not that of the screen.

Each molecule was assayed on HepG2 (assay: cytotoxicity call (relative viability < 0.9)). Settings: 10 µM.
For `Cc1ccc(S[C@H](C)C(=O)c2ccc(C)c(Cl)c2)cc1`, the cytotoxicity call was “inactive”.
For `CCCCCCc1ccc(O)cc1O` [listing 2 of 2 here], the cytotoxicity call was “inactive”.
With `CCCC#Cc1cnc2c(c1)C(=O)N([C@@H](C)CO)C[C@H](C)[C@@H](CN(C)S(=O)(=O)c1cccc(OC)c1)O2` the cytotoxicity call was “inactive”.
In the case of `C[C@H]1CCCCO[C@@H](CN(C)C(=O)Nc2ccc(C(F)(F)F)cc2)[C@@H](C)CN([C@@H](C)CO)C(=O)c2cc(NS(=O)(=O)c3ccc(Cl)cc3)ccc2O1`, the cytotoxicity call is reported as “inactive”.
`C[C@H](CO)N1C[C@H](C)[C@H](CN(C)C(=O)Nc2ccc3c(c2)OCO3)OCCCC[C@H](C)Oc2ccc(NC(=O)Nc3ccccc3)cc2C1=O` was tested, and the cytotoxicity call was “inactive”.
`Cc1noc(C)c1NC(=O)Nc1ccc2c(c1)CC(=O)N([C@@H](C)CO)C[C@@H](C)[C@@H](CN(C)Cc1ccc(-c3ccccc3)cc1)O2` was tested, and the cytotoxicity call was “active”.
`C[C@@H]1CN([C@@H](C)CO)C(=O)c2cc(NC(=O)Nc3ccc(C(F)(F)F)cc3)ccc2O[C@@H](C)CCCCO[C@@H]1CN(C)C` was tested, and the cytotoxicity call was “inactive”.
For `C[C@H]1CN([C@@H](C)CO)C(=O)c2cccc(NC(=O)C3CCCCC3)c2O[C@@H]1CN(C)Cc1ccc(C(F)(F)F)cc1`, the cytotoxicity call was “inactive”.
`CCNC(=O)N1CCCC[C@@H]1CO` was tested, and the cytotoxicity call was “inactive”.
With `Cc1noc(C)c1NC(=O)Nc1ccc2c(c1)C(=O)N([C@H](C)CO)C[C@H](C)[C@@H](CN(C)C(=O)Nc1ccc(C(F)(F)F)cc1)O2` the cytotoxicity call was “inactive”.
With `C[C@@H]1CN([C@H](C)CO)C(=O)Cc2cc(NS(=O)(=O)c3ccc(Cl)cc3)ccc2O[C@@H]1CN(C)Cc1ccc(C(F)(F)F)cc1` the cytotoxicity call was “inactive”.
With `COc1ccc(S(=O)(=O)N(C)C[C@H]2OCCCC[C@H](C)Oc3ccc(NC(=O)Nc4ccc(C(F)(F)F)cc4)cc3C(=O)N([C@H](C)CO)C[C@H]2C)cc1` the cytotoxicity call was “inactive”.
`COC(=O)[C@@H](O)c1ccccc1` was tested, and the cytotoxicity call was “inactive”.
With `C[C@@H]1CCCCO[C@@H](CN(C)Cc2ccncc2)[C@@H](C)CN([C@H](C)CO)C(=O)c2cc(NC(=O)Nc3ccc(C(F)(F)F)cc3)ccc2O1` the cytotoxicity call was “active”.
For `C[C@@H]1CN([C@@H](C)CO)C(=O)c2cc(NC(=O)Cc3ccccc3)ccc2O[C@@H](C)CCCCO[C@@H]1CN(C)Cc1ccc(C(F)(F)F)cc1`, the cytotoxicity call was “inactive”.
For `C[C@@H]1CN([C@@H](C)CO)C(=O)c2cc(NS(=O)(=O)c3cn(C)cn3)ccc2O[C@@H]1CN(C)C(=O)NC1CCCCC1`, the cytotoxicity call was “inactive”.
`C[C@H](CO)N1C[C@H](C)[C@H](CN(C)S(=O)(=O)c2ccc(-c3ccccc3)cc2)OCc2cn(nn2)CCCC1=O` was tested, and the cytotoxicity call was “inactive”.
With `C[C@H](CO)N1C[C@H](C)[C@@H](CN(C)Cc2ccc(C(F)(F)F)cc2)OCCCC[C@H](C)Oc2ccc(NC(=O)CCC(F)(F)F)cc2C1=O` the cytotoxicity call was “inactive”.
In the case of `CC(C)[C@@H](N)c1nc2ccccc2[nH]1`, the cytotoxicity call is reported as “inactive”.
For `CCC(=O)OCC(=O)C1(OC(=O)CC)C(C)CC2C3CCC4=CC(=O)C=CC4(C)C3(Cl)C(O)CC21C` (stereo unspecified), the cytotoxicity call was “inactive”.
With `CCCCCCc1ccc(O)cc1O` [listing 1 of 2 here] the cytotoxicity call was “active”.
For `C[C@@H]1CN([C@@H](C)CO)C(=O)c2cc(NC(=O)Nc3ccc(F)cc3)ccc2O[C@H]1CN(C)S(C)(=O)=O`, the cytotoxicity call was “inactive”.
For `C[C@H]1CN([C@@H](C)CO)C(=O)CCCn2cc(nn2)CO[C@@H]1CN(C)C(=O)Nc1cccc(Oc2ccccn2)c1`, the cytotoxicity call was “inactive”.
